Source: publication PMC7862700, “An all-to-all approach to the identification of sequence-specific readers for epigenetic DNA modifications on cytosine”

Columns and labels:
Assay in all cases: DAPPL (digital affinity profiling via proximity ligation, sequencing); 10 mM Tris-HCl pH 7.5, 50 mM NaCl, 1 mM DTT, 4% glycerol, room temperature, 30 min; GST-TFs on glutathione beads, 16-mer random dsDNA library, 0.1% formaldehyde crosslink after washing; high values mean tight binding
Conditions in all cases: protein: recombinant; tags: N-terminal GST; dsDNA, one strand shown
FEV = biological target: T1, FEV (Homo sapiens, UniProt Q99581 1-238)
T1 sequence: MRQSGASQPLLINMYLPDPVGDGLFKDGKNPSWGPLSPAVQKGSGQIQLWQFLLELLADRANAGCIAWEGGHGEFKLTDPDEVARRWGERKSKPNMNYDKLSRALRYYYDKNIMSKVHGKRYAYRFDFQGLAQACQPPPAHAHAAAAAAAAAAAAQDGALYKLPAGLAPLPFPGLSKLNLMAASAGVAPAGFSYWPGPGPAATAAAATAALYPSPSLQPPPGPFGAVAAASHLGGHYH
In short: (§1)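 Human transcription factors carrying a GST fusion were produced in yeast, bound to glutathione beads, tagged with DNA barcodes and pooled together with a tag-only sample. Each pool was held with 200 nmole of a random double-stranded 16-mer DNA library in Tris/NaCl/DTT/glycerol buffer for 30 min at room temperature, then washed, crosslinked in 0.1% formaldehyde, proximity-ligated with BsaI/T4 ligase (1 h, 37 °C), PCR-amplified and sequenced on an Illumina NextSeq500. Binding signal is the read frequency of each hexamer for a given factor divided by its frequency in the tag-only sample.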

ETV5 = ETV5 (Homo sapiens, UniProt P41161 1-510)
Chain of ETV5 (P41161 whole entry): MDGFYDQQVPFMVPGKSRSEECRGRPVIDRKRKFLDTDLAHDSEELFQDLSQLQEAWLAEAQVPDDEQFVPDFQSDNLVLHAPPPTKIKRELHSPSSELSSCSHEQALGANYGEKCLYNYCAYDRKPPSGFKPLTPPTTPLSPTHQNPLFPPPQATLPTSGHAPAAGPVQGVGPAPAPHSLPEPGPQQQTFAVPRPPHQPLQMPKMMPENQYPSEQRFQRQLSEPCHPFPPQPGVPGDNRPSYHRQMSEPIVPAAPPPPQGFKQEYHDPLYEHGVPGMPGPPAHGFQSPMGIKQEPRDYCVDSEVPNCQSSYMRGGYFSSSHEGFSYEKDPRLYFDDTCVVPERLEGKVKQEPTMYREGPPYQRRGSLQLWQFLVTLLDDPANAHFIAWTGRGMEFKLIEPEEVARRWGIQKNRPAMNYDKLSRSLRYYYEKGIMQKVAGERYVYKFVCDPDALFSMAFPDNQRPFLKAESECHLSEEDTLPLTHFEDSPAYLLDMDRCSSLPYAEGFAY
In short: as §1

SPIC = biological target: T2, SPIC (Homo sapiens, UniProt Q8N5J4 1-248)
T2 sequence: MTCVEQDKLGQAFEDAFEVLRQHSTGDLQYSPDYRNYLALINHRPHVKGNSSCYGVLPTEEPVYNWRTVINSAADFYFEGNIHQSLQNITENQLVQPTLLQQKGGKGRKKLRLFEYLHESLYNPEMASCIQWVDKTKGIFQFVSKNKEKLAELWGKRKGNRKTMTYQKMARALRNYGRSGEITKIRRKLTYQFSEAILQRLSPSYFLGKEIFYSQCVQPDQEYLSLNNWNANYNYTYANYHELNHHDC
In short: as §1

ELF4 = ELF4 (Homo sapiens, UniProt Q99607 1-663)
Chain of ELF4 (Q99607 whole entry): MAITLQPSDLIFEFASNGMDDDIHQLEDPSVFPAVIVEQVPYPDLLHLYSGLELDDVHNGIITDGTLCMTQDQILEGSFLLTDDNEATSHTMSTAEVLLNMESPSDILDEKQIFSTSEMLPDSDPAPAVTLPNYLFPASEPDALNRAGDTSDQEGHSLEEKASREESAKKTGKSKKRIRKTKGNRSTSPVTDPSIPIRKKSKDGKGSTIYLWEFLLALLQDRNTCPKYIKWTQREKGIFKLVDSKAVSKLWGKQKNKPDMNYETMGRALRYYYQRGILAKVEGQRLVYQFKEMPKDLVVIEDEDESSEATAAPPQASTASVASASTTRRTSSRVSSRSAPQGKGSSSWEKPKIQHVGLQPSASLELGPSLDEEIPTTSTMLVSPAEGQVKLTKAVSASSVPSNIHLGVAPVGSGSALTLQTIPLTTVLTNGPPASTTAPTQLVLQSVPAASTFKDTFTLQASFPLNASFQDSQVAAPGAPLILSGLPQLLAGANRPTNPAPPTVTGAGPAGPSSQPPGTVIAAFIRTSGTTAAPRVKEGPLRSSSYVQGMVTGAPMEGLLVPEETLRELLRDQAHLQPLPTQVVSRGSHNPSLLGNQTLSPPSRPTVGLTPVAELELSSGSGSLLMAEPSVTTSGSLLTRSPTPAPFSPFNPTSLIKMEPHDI
In short: as §1

ELK4 = biological target: T3, ELK4 (Homo sapiens, UniProt P28324-2 1-405)
T3 sequence: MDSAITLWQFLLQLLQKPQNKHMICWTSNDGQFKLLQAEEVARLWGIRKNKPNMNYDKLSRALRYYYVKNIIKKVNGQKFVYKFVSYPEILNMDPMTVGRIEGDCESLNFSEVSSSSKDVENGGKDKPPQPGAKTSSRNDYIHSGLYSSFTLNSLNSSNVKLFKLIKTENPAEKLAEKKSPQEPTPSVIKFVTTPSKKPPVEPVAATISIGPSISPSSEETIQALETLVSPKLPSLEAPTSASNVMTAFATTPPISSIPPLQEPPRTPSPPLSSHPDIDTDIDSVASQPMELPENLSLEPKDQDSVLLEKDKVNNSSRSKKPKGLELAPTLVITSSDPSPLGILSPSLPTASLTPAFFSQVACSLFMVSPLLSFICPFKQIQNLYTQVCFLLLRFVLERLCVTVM
In short: as §1

ETV2 = biological target: T4, ETV2 (Homo sapiens, UniProt O00321 1-342)
T4 sequence: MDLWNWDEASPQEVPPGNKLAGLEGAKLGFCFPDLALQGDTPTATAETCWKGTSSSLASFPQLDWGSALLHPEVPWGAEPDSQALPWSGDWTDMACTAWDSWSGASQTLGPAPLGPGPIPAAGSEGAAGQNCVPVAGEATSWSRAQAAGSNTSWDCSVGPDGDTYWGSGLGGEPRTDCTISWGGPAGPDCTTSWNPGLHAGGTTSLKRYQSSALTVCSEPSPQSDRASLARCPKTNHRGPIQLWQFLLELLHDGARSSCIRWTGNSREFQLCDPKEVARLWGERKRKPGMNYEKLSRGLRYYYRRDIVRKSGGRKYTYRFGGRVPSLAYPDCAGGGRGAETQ
In short: as §1

ELF3 = biological target: T5, ELF3 (Homo sapiens, UniProt P78545 1-371)
T5 sequence: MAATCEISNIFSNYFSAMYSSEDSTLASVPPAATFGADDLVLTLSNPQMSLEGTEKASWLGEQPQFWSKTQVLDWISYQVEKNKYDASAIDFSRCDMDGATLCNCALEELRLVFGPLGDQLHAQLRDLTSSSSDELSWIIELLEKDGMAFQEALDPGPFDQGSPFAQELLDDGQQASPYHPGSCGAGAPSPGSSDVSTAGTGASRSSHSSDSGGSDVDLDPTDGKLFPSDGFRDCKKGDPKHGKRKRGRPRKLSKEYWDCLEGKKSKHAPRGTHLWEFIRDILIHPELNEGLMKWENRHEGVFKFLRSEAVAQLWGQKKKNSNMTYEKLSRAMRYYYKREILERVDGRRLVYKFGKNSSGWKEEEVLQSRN
In short: as §1

ETV1 = ETV1 (Homo sapiens, UniProt P50549 1-477)
Chain of ETV1 (P50549 whole entry): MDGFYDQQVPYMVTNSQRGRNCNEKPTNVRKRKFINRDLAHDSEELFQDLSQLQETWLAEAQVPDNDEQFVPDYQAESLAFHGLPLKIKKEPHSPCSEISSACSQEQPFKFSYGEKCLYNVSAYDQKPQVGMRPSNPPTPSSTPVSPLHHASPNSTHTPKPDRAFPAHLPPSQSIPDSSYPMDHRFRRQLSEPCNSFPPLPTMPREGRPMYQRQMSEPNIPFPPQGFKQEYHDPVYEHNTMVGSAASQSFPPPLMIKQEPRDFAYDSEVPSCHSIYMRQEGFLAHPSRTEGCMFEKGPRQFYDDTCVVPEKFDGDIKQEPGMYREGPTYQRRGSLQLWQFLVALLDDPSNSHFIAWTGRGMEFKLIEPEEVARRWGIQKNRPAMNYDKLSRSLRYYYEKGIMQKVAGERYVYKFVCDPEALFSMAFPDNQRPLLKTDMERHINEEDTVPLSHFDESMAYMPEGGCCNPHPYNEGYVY
In short: as §1

CRX = CRX (Homo sapiens, UniProt O43186 1-299)
Chain of CRX (O43186 whole entry): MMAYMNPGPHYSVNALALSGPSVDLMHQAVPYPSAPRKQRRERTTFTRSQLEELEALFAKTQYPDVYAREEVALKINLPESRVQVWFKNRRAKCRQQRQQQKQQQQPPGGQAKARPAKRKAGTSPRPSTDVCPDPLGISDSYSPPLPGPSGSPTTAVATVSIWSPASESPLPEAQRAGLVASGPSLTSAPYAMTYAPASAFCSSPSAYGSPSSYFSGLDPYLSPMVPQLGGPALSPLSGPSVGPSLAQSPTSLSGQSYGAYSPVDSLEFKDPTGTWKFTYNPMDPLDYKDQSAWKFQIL
In short: as §1

| Sequence | binding signal (FEV) | binding signal (ETV5) | binding signal (SPIC) | binding signal (ELF4) | binding signal (ELK4) | binding signal (ETV2) | binding signal (ELF3) | binding signal (ETV1) | binding signal (CRX) |
| --- | --- | --- | --- | --- | --- | --- | --- | --- | --- |
| ATACGG | 1.16 fold enrichment (6-mer frequency, TF over GST control) | 1.25 fold enrichment (6-mer frequency, TF over GST control) | 1.2 fold enrichment (6-mer frequency, TF over GST control) | 1.2 fold enrichment (6-mer frequency, TF over GST control) | 1.03 fold enrichment (6-mer frequency, TF over GST control) | 1.22 fold enrichment (6-mer frequency, TF over GST control) | 1.25 fold enrichment (6-mer frequency, TF over GST control) | 1.21 fold enrichment (6-mer frequency, TF over GST control) | – |
| CCCCTG | 1.18 fold enrichment (6-mer frequency, TF over GST control) | 1.22 fold enrichment (6-mer frequency, TF over GST control) | 1.16 fold enrichment (6-mer frequency, TF over GST control) | 1.21 fold enrichment (6-mer frequency, TF over GST control) | 1.46 fold enrichment (6-mer frequency, TF over GST control) | 1.03 fold enrichment (6-mer frequency, TF over GST control) | 1.21 fold enrichment (6-mer frequency, TF over GST control) | 1.24 fold enrichment (6-mer frequency, TF over GST control) | 1.07 fold enrichment (6-mer frequency, TF over GST control) |
| AACAGG | 1.16 fold enrichment (6-mer frequency, TF over GST control) | 1.27 fold enrichment (6-mer frequency, TF over GST control) | 1.15 fold enrichment (6-mer frequency, TF over GST control) | 1.08 fold enrichment (6-mer frequency, TF over GST control) | 1.09 fold enrichment (6-mer frequency, TF over GST control) | 1.03 fold enrichment (6-mer frequency, TF over GST control) | 1.15 fold enrichment (6-mer frequency, TF over GST control) | 1.18 fold enrichment (6-mer frequency, TF over GST control) | – |
| GGATAT | 3.83 fold enrichment (6-mer frequency, TF over GST control) | 1.71 fold enrichment (6-mer frequency, TF over GST control) | 1.53 fold enrichment (6-mer frequency, TF over GST control) | 1.38 fold enrichment (6-mer frequency, TF over GST control) | 1.48 fold enrichment (6-mer frequency, TF over GST control) | 1.55 fold enrichment (6-mer frequency, TF over GST control) | 1.78 fold enrichment (6-mer frequency, TF over GST control) | 1.62 fold enrichment (6-mer frequency, TF over GST control) | 1.09 fold enrichment (6-mer frequency, TF over GST control) |
| TACGGA | 1.26 fold enrichment (6-mer frequency, TF over GST control) | 1.34 fold enrichment (6-mer frequency, TF over GST control) | 1.21 fold enrichment (6-mer frequency, TF over GST control) | 1.25 fold enrichment (6-mer frequency, TF over GST control) | 1.15 fold enrichment (6-mer frequency, TF over GST control) | 1.42 fold enrichment (6-mer frequency, TF over GST control) | 1.42 fold enrichment (6-mer frequency, TF over GST control) | 1.39 fold enrichment (6-mer frequency, TF over GST control) | 1 fold enrichment (6-mer frequency, TF over GST control) |
| ACCGCT | 1.17 fold enrichment (6-mer frequency, TF over GST control) | 1.1 fold enrichment (6-mer frequency, TF over GST control) | 1.13 fold enrichment (6-mer frequency, TF over GST control) | 1.14 fold enrichment (6-mer frequency, TF over GST control) | 1.18 fold enrichment (6-mer frequency, TF over GST control) | 1.07 fold enrichment (6-mer frequency, TF over GST control) | 1.19 fold enrichment (6-mer frequency, TF over GST control) | – | 1.01 fold enrichment (6-mer frequency, TF over GST control) |
| TCACAT | 1.28 fold enrichment (6-mer frequency, TF over GST control) | 1.28 fold enrichment (6-mer frequency, TF over GST control) | 1.11 fold enrichment (6-mer frequency, TF over GST control) | 1.15 fold enrichment (6-mer frequency, TF over GST control) | 1.17 fold enrichment (6-mer frequency, TF over GST control) | 1.32 fold enrichment (6-mer frequency, TF over GST control) | 1.21 fold enrichment (6-mer frequency, TF over GST control) | 1.21 fold enrichment (6-mer frequency, TF over GST control) | 1.09 fold enrichment (6-mer frequency, TF over GST control) |
